# High-throughput results as filed in PubChem.
# PfHsp40 rescue: rescue of yeast from PfHsp40 toxicity, primary screen, S. cerevisiae, ATP luminescence | S. cerevisiae expressing PfHsp40, growth rescue | growth rescue, % at 12.5 µM | hit rate 0.68% among 340,000 | AID 504582, 2011; in the data active = growth rescue above about 28%, passing the limit was not always enough;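 note: yeast W303a lacking pdr1 and pdr3 grown in galactose medium; growth measured after three days at 30 °C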
# TcdB GH inh: TcdB glycohydrolase inhibitors, primary screen, biochemical, single point, plate reader. TcdB glycohydrolase enzymatic assay. AID 652162, 2013. inhibition, % at 9.99 µM. hit rate 0.24% among 350,000. Toxin B (Clostridioides difficile), P18177; in the data active = inhibition above about 10%
# FadD28 binding: inhibitors of FadD28 bisubstrate probe binding, primary screen, biochemical, fluorescence polarization, single point | Mycobacterium tuberculosis FadD28 fatty-acid-AMP ligase | inhibition, % at 12.5 µM | hit rate 0.22% among 360,000; in the data active = inhibition above about 8.5%, passing the limit was not always enough
# Mtb BioA inh: M. tuberculosis BioA enzyme inhibitors, primary screen, biochemical, plate reader, single point, HTS; purified M. tuberculosis BioA enzyme; inhibition, % at 9.99 µM; hit rate 0.096% among 360,000; AID 602481, 2012; in the data active = inhibition above about 40%
# PrP UTR inh: inhibition of PrP 5' UTR reporter expression; cell-based PrP 5' UTR mRNA reporter, plate reader; inhibition, % (no concentration beside the values); AID 488862, 2010; hit rate 0.35% among 340,000; in the data active = inhibition above about 52%
# PrP 5UTR single: prion 5' UTR mRNA inhibition, cherry-pick retest; shares compounds with PrP UTR inh; cell-based prion protein 5' UTR reporter, plate reader; inhibition, % at 2.5 µM; hit rate 48% among 1,100; AID 504592, 2011; in the data active = inhibition above about 54%
# Numbers stand for hits; n = inactive; u = inconclusive; x = no result shown. Sampled rows, rich in hits. Any-hit rate of the full collection: about 1.1%.
SMILES,PfHsp40 rescue,TcdB GH inh,FadD28 binding,Mtb BioA inh,PrP UTR inh,PrP 5UTR single
Fc1ccc(-c2nc3ccc(Br)cn3c2Cc2ccccc2)cc1,x,12.5,n,n,x,x
COc1ccc(-c2cccc(-c3nc(C(=O)O)cc4c3[C@@H](CCO)N([S@](=O)C(C)(C)C)C4)c2)cc1,x,n,x,x,x,x
CC(=O)Nc1ccc(CN2CCCC(CCC(=O)NCc3ccccc3F)C2)cc1 (centres undefined),n,n,n,n,80,n
CC(=O)NC[C@H]1[C@@H](c2ccc(-c3ccccc3)cc2)[C@@H](CO)N1C(=O)C1CCC1,x,n,x,n,x,x
COc1cc(-c2noc(C)c2/C=C/c2cccc([N+](=O)[O-])c2)cc(OC)c1OC,n,n,n,n,58,71
COC(=O)c1c(NC(C)=O)csc1C,n,n,n,n,n,x
Cc1ccccc1N1C(=O)CC2(CCCC2)CC1=O,n,n,n,n,81.7,n
CN(C)CC(C)(C)CNS(=O)(=O)c1ccc(OC(F)(F)F)cc1,n,n,n,x,58.7,n
COC(=O)c1c(NC(=O)c2ccc([N+](=O)[O-])o2)sc2c1CCN(C(C)C)C2,n,n,n,n,66,97
O=C(Nc1cccc(C(=O)O)c1)Nc1ccc2c(c1)OCO2,n,n,n,n,83.7,73.3
CCCN1[C@@H]2c3ccc(-c4ccccc4)c(=O)n3C[C@H]1[C@H](CO)[C@H]2C(=O)NCC,x,x,x,n,x,x
C[C@@H]1CCCCO[C@@H](CN(C)C(=O)Nc2cccc3ccccc23)[C@@H](C)CN([C@@H](C)CO)C(=O)c2cc(NC(=O)c3ccccc3)ccc2O1,x,n,x,n,x,x
CCC(=O)N1CCN(c2ccc(Cl)cc2NC(=O)c2ccc([N+](=O)[O-])o2)CC1,45.6,n,n,n,n,x
CC(=O)OCC(=O)[C@H]1CC[C@H]2[C@@H]3CCC4=CC(=O)CC[C@]4(C)[C@H]3CC[C@]12C,u,n,n,n,n,x
Cc1ccc(-c2cc(-c3ccc(C)cc3)[n+](-c3ccccc3)c(-c3ccc(C)cc3)c2)cc1,228.9,x,n,n,n,x
C[C@@H]1CN([C@H](C)CO)C(=O)c2cc(N(C)C)ccc2O[C@@H](C)CCCCO[C@@H]1CN(C)C(=O)Nc1ccccc1,x,n,x,n,x,x
Cc1cc(C)c(S(=O)(=O)N2CCN(C(=O)CCOc3ccccc3C)CC2)c(C)c1,n,n,n,n,88,n
CC(C)C#Cc1ccc2c(c1)O[C@@H](CN(C)Cc1ccccc1)[C@@H](C)CN([C@H](C)CO)S2(=O)=O,x,n,x,n,x,x
C[C@H](CO)N1C[C@H](C)[C@H](CN(C)C(=O)Nc2ccc(F)cc2)Oc2ccc(NC(=O)CCCCCC(=O)Nc3ccccc3N)cc2CC1=O,x,n,x,x,x,x
CN1CCN(c2ccc(-c3ccc4ccccc4n3)cc2)CC1,n,n,n,x,91.9,90.6
Cc1ccc(C(=O)c2cc([N+](=O)[O-])ccc2N2CCCCC2)cc1,n,x,n,x,56,86
CCCCN1C=CC(=C2C(=O)c3ccccc3C2=O)C=C1,n,n,n,n,87,92
COc1ccc(C(Nc2ccccn2)c2oc(CO)cc(=O)c2O)cc1 (centres undefined),n,n,n,x,61.5,n
CC1CCCN(c2ccc([N+](=O)[O-])cc2C(=O)c2ccccc2)C1 (centres undefined),n,n,n,x,61,80
C[C@H](CO)N1C[C@H](C)[C@@H](CN(C)C(=O)Nc2ccc3c(c2)OCO3)Oc2ccc(NC(=O)C3CCCCC3)cc2CC1=O,x,n,x,n,x,x
SMILES,PfHsp40 rescue,TcdB GH inh,FadD28 binding,Mtb BioA inh,PrP UTR inh,PrP 5UTR single
COc1ccc(CN(C)C[C@H]2OCCCC[C@H](C)Oc3ccc(NC(=O)Nc4ccccc4)cc3C(=O)N([C@H](C)CO)C[C@@H]2C)cc1,x,x,x,n,x,x
CCc1ccc(C(=O)CN2C(=O)NC3(CCOc4ccccc43)C2=O)s1 (centres undefined),n,n,n,n,n,x
CCCc1ccc(C(=O)O/N=C(\N)c2ccccn2)cc1,n,n,n,n,87.9,76.7
Clc1cccc(CSc2ncn(-c3ccccc3)n2)c1,31,n,n,n,n,x
O=C1CC(C(=O)Nc2cc(Cl)ccc2Cl)n2ncnc2N1 (centres undefined),n,n,n,x,78.2,n
O=C(c1ccccc1)c1cc([N+](=O)[O-])ccc1N1CCOCC1,n,x,n,n,n,x
O=C(CC1CC2CCC1C2)Nc1nc(-c2ccccn2)cs1 (centres undefined),438,n,n,x,n,x
O=C(c1ccc(F)cc1)N1CCOCC1,n,n,n,n,68.8,n
